This is a sample that favours compounds with a hit; in the whole collection about 19% have one here.
DT40 TDP1 CPT: growth inhibition of DT40 Tdp1-/-;hTDP1 cells with camptothecin (screen for TDP1 inhibitors); chicken DT40 Tdp1-/-;hTDP1 cells + 20 nM CPT, ATP luminescence, 48 h; Potency, µM (series often up to 46.2 µM), for the others: at the top dose activity change, negative = growth inhibition, usual class: inhibitors; 12% of 420,000 active; also: nearly all actives have a fitted effect of over 55% in size
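Chicken DT40 Tdp1-/- cells complemented with human TDP1, 400 cells/well, exposed to compounds plus 20 nM camptothecin for at least 48 h at 37 C; viability read as ATP content by CellTiter-Glo luminescence.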
KB-3-1 cytotox: KB-3-1 parental cell cytotoxicity; AID 1347075; KB-3-1 viability, CellTiter-Glo ATP luminescence, 72 h; 1.4% of 400,000 active; Potency, µM (doses to about 46.1 µM), actives largely listed as cytotoxic; also: nearly all actives have a fitted effect of over 60% in size
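Multi-concentration cytotoxicity screen in KB-3-1 cells grown in DMEM lacking phenol red with 10% FBS. After 72 h at 37 °C with compound, ATP-dependent luminescence was recorded.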
HT1080-NT tox: kills 2HG-producing HT-1080-NT fibrosarcoma cells. HT-1080-NT fibrosarcoma viability, CellTiter-Glo ATP luminescence, 48 h. Potency, µM (series often up to 46.1 µM), inactives show at the top dose activity, negative = less viability, actives largely listed as cytotoxic. 1.6% of 360,000 active. AID 686970;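 also: NT is the 2HG producing partner of a matched IDH1 knockdown line; 0% = DMSO-treated cells and -100% = media-only wells without cells; nearly all actives have a fitted effect of over 55% in size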
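Toxicity toward the 2HG-producing NT line was scored as %Activity, normalised to DMSO and no-cell wells, from CellTiter-Glo luminescence after 48 hours' treatment.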
HT1080 IDH1KD tx: kills HT-1080 cells with IDH1 knockdown | 2% of 360,000 active | Potency, µM (doses to about 46.1 µM), inactives show top-dose activity, negative = toxicity, usual class: cytotoxic | HT-1080 IDH1 knockdown viability, ATP luminescence, 48 h;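 also: 0% = DMSO wells and -100% = cell-free medium wells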
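IDH1KD HT-1080 cells, 750/well, RPMI + 5% FBS; compound pinned after 2 h settling; 48 h, 37 °C; CellTiter-Glo luminescence; % activity normalised to DMSO and no-cell wells; curves fitted, classed by r2 and efficacy.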
KB-V1 MDR tox: KB-V1 MDR subline cytotoxicity | KB-V1 MDR cells viability, CellTiter-Glo, 72 h | Potency, µM (highest dose often 46.1 µM), usual class: cytotoxic | 3.4% of 400,000 active | AID 1347076; also: nearly all actives have a fitted effect of over 60% in size
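In this primary screen, KB-V1 cells overexpressing P-gp are incubated with library compounds (lowest to highest concentration) for 72 h at 37 degrees C before a luminescent ATP viability read.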
TDP1 cell noCPT: qHTS for Inhibitors of human tyrosyl-DNA phosphodiesterase 1 (TDP1): qHTS in cells in absence of CPT; AID 686978, 2013; 15% of 420,000 active; Potency, µM (top dose mostly 46.2 µM), inactives show top-dose activity change, negative = growth inhibition, most hits filed as inhibitors; DT40 Tdp1-/- hTDP1 cells, no CPT, ATP luminescence, 48 h; also: nearly all actives have a fitted effect of over 55% in size
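Camptothecin absent (DMSO only). Human TDP1-complemented DT40 knockout cells, 400 cells/well, 37 °C for minimum 48 hr; ATP measured via CellTiter-Glo, 30 min dark incubation, luminescence.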
An asterisk follows results filed as active; i = inactive; ? = inconclusive; / = no result given; [ ] = another dose, or the depositor's remark. Calls follow the shape of the dose curve; as a rule, active = well fitted curve in the direction sought with a large enough effect; inconclusive = small, poorly fitted or top-dose-only effect, or another doubt; inactive = no such curve, though single readings can be large; an effect the other way counts as inactive or inconclusive. Unless noted, % is scaled to controls: 0 for no effect and ±100 for the full control effect; potency is read from the fitted curve at half-maximal effect.

SMILES	DT40 TDP1 CPT	KB-3-1 cytotox	HT1080-NT tox	HT1080 IDH1KD tx	KB-V1 MDR tox	TDP1 cell noCPT
COc1ccc(-c2cc3ncc(-c4ccccc4)c(N)n3n2)cc1	?	i	?	?	?	?
COc1ccc(S(=O)(=O)N(Cc2cc3cc(C)ccc3[nH]c2=O)CC2CCCO2)cc1 (stereo not given)	?	i	5%	7%	7.3µM*	21µM*
Cc1noc(C)c1-c1cncnc1NC1CC1	-1%	/	/	/	/	-6%
CCOc1cc(NC(=O)c2ccco2)c(OCC)cc1NC(=O)Cc1ccc(OC)c(OC)c1	?	i	-3%	-2%	?	8.2µM*
COc1ccc(C2Nc3ccccc3C(=O)N2Cc2ccccc2)cc1CSc1ccccn1 (stereo not given)	23µM*	i	0%	6%	4.6µM*	18µM*
CC(=O)Nc1cccc(Oc2nc(C(F)(F)F)nc3ccccc23)c1	?	i	0%	-4%	i	?
CC(C)(C)c1ccc(S(=O)(=O)N2CC(=O)Nc3ccccc32)cc1	-5%	i	-1%	-8%	i	?
CC(C)c1ccc(-n2nnnc2SCC(=O)NC2CC2)cc1	?	i	-6%	-10%	i	?
Fc1ccc(-c2nnn3c2nc(NCc2ccccc2)c2ccccc23)cc1	-17%	i	20%	-4%	i	?
C=CCn1c(Cc2ccc(OC(C)C)c(Cl)c2)nnc1SCC(N)=O	6%	i	8%	2%	i	-5%
Cc1ccc2cc(CN(CCN3CCCC3)C(=O)Nc3ccc(F)cc3)c(=O)[nH]c2c1C	23µM*	i	23µM*	?	i	18µM*
CC(C)(C)C(=O)c1c(N)[nH]c(C(=O)c2ccccc2)c1-c1ccc(Br)cc1	21µM*	i	3%	-9%	i	23µM*
C[C@@]12CC(=O)C3=C(CCCC3=O)N1CCc1ccccc12	-4%[9.04 µM]	/	/	/	/	-2%[9.04 µM]
Cc1cccc(Cl)c1OCCCn1ccnc1	-8%	i	-13%	-6%	i	?
CSc1nnc(CCCCCCCCc2nnc(SC)o2)o1	?	i	2%	3%	?	?
COc1ccc(-c2c(C)nc3c(-c4ccccn4)cnn3c2N)cc1	?	i	-19%	-14%	i	18µM*
Cc1nn(C)c(C)c1CN(Cc1nc(-c2ccc(F)cc2F)oc1C)C1CC1	?	i	-2%	-16%	?	?
COc1cc(NC(=O)Cn2nnnc2-c2ccccc2F)cc(OC)c1OC	-13%	/	/	/	/	-21%
N#CC(=C1NC(=O)c2ccccc21)c1nc2ccccc2n1CCO	?	?	15%	0%	?	8.2µM*
COc1ccc(S(=O)(=O)N2CCCCC2)cc1NC(=O)Cc1c[nH]c2ccccc12	?	i	-12%	-23%	?	15µM*
O=C(O)c1nn(-c2ccccc2)nc1-c1nn(-c2ccccc2)nc1C(=O)O	-7%	i	11%	15%	i	1%
CCn1c(-c2ccccc2O)n[nH]c1=S	-27%	i	?	?	i	-8%
Clc1cccc(Nc2ncnc3c2cnn3-c2ccccc2)c1	?	i	-20%	-17%	i	?
CCN(C[C@H]1N[C@@](C)(C(=O)OC)[C@H]2C(=O)N(Cc3ccccc3)C(=O)[C@@H]12)C(=O)c1ccc(C(C)(C)C)cc1	?	i	-20%	-10%	i	16µM*
COCCN(C(=O)COc1ccc(Cl)cc1)c1nnc(-c2cccnc2)s1	8%	i	0%	9%	i	8%
SMILES	DT40 TDP1 CPT	KB-3-1 cytotox	HT1080-NT tox	HT1080 IDH1KD tx	KB-V1 MDR tox	TDP1 cell noCPT
CCOc1cc(N2C(=O)CC3CS(=O)(=O)CC32)c(OCC)cc1NC(=O)c1ccccc1 (stereo not given)	?	i	0%	?	i	21µM*
O=C1/C(=C/c2cccnc2)CCc2c1[nH]c1ccccc21	18µM*	i	15µM*	13µM*	13µM*	?
Cc1nc(-n2nc(C)c(Cc3ccc4c(c3)OCO4)c2C)sc1C(=O)Nc1ccc(Cl)cc1	-19%	i	/	/	i	-29%
COc1ccc(CN(C)CC(=O)Nc2ccccc2-c2ccccc2)c(OC)c1	?	?	-13%	?	?	18µM*
COc1ncc2nc(-c3cccs3)c(=O)n(Cc3ccc(F)cc3)c2n1	-18%	/	/	/	/	-6%
CCCN(Cc1cccs1)C(=O)Nc1cc(C)ccc1OC	?	i	/	/	i	16µM*
O=C(c1ccccc1[N+](=O)[O-])N1CC2C3C=CC(C3)C2C1 (stereo not given)	11%	i	7%	4%	?	-29%
O=C1/C(=C/c2ccncc2)CCC/C1=C\c1ccncc1	2.1µM*	7.3µM*	4.6µM*	4.1µM*	?	0.82µM*
CCOC(=O)C1CCCN(C(=O)c2ccccc2NC(=O)c2nsc3ccccc23)C1 (stereo not given)	16µM*	i	/	/	i	?
O=C(Nc1sc2c(c1CN1CCOCC1)CCC2)c1ccc(F)cc1	?	i	8%	8%	2.1µM*	?
Cc1cc(C)n(CCC(=O)N/N=C/c2ccc(Cl)c([N+](=O)[O-])c2)n1	8%	i	1%	22%	?	-16%
COc1ncc(-c2c(-c3ccccc3OC)sc3ccccc23)cn1	?	?	?	16µM*	i	?
COC(=O)C(C)Sc1ncnc2c1c(-c1ccccc1)cn2-c1ccc(F)cc1 (stereo not given)	4.1µM*	i	/	/	i	16µM*
COCCCNC(=O)c1c(N)n(/N=C/c2ccccn2)c2nc3ccccc3nc12	10µM*	i	1%	15%	5.2µM*	10µM*
CCCn1c(C2CCCN2c2nc(-c3cccc(Br)c3)cs2)nc2cc(Cl)c(Cl)cc21 (stereo not given)	?	i	0%	-11%	i	18µM*
CC(C)NC(=O)COC(=O)c1ccccc1CSC1=NCCS1	-13%	i	9%	-2%	i	-21%

Compound activity from PubChem BioAssay.
